# Sampled rows, rich in hits. Any-hit rate of the full collection: about 20%.
# Pf growth 48h – P. falciparum growth inhibition at 48 hours (one generation); P. falciparum luciferase growth in erythrocytes, 48 h; 310,000 tested, 5.9% active; Potency, µM (titrated, usually from 28.7 µM), without a hit: top-dose activity change, negative = inhibition, usual class: inhibitors; also: potency is read from the fitted curve at half-maximal effect; % is scaled to controls: 0 for no effect and ±100 for the full control effect
#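 Erythrocytes infected with P. falciparum carrying an integrated firefly luciferase reporter (2% hematocrit, 0.1% parasitemia final) were exposed to compounds in RPMI 1640 with 0.5% Albumax at 37 C, 5% CO2. Growth inhibition was scored as reduced luminescence.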
# HCMV inh – inhibitors of human cytomegalovirus. HFF cells, HCMV-luciferase reporter, 72 h; hits give low values. activity change, negative = inhibition, % at 57.5 µM. 410,000 tested, 4.5% active; in the data active = activity change below about -60%; inconclusive = no clear call, values can overlap the other calls; inactive = above about -39%; also: % is scaled to controls: 0 for no effect and ±100 for the full control effect
#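 Compounds were evaluated in HFFs infected with an HCMV luciferase reporter virus (MOI 1 PFU/cell). Luciferase in lysates collected 72 h post infection served as the replication measure.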
# Pf growth 96h – inhibits malaria parasite growth, 96 h | P. falciparum luciferase reporter growth, 96 h | Potency, µM (top dose mostly 28.7 µM), for inactives: at the top dose activity change, negative = inhibition, actives largely listed as inhibitors | 320,000 tested, 6.9% active; also: potency is read from the fitted curve at half-maximal effect; % is scaled to controls: 0 for no effect and ±100 for the full control effect
#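 Two parasite generations (96 h, 37 C, 5% CO2) of compound exposure in infected erythrocytes (0.05% parasitemia, 2% hematocrit). Luciferase-reporter P. falciparum; decreased luminescence indicates inhibited growth, aimed at apicoplast-acting delayed death.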
# Shiga toxin inh – blocks Shiga toxin action in Vero cells; inhibition, % at 38.7 µM; Vero cells, Shiga toxin protein synthesis inhibition reporter; AID 2315; 290,000 tested, 9.2% active; in the data active = inhibition mostly above about 28%, no sharp cut-off; inactive = mostly below about 43%; also: 0% is about no effect
# CHX counter – counter-screen for Shiga toxin inhibitors: cycloheximide protein synthesis inhibition | cell reporter, cycloheximide protein synthesis inhibition counterscreen | max response, % | 300,000 tested, 12% active | AID 2314; in the data active = max response mostly above about 13%, no sharp cut-off; inactive = mostly below about 14%; also: read at 38.3 µM for the half of the compounds with a filed dose; 0% is about no effect
# Active calls of the source: *; ? = inconclusive; . = no result shown; + = active, no number. Unless noted, calls follow the shape of the dose curve; as a rule, active = well fitted inhibition curve with a large enough effect; inconclusive = small, poorly fitted or top-dose-only effect, or another doubt; inactive = no such curve, though single readings can be large or run the other way.
SMILES,Pf growth 48h,HCMV inh,Pf growth 96h,Shiga toxin inh,CHX counter
COc1ccc(C)cc1NC(=O)c1oc2ccc(S(=O)(=O)N3CCC4(CC3)OCCO4)cc2c1C,.,9,.,.,.
C/C(=N\NC(=O)CCC(=O)O)c1c(-c2ccccc2)c2cc(Br)ccc2[nH]c1=O,8%,-29,20%,-13,-1
COC(=O)c1ccccc1NC(=O)c1cccnc1,?,7,0%,.,-2
NS(=O)(=O)c1ccc2nc(NC(=O)c3ccc4ncsc4c3)sc2c1,131%,.,15%,33,9.3*
O=C(O)c1ccc(Nc2nc3c(s2)CCCC3)cc1,24%,?,19%,-32,-5
COc1ccc(CC(=O)NNS(=O)(=O)c2ccc(F)cc2)cc1,18%,-6,-10%,-7,-3
O=C(NCc1cccnc1)[C@@H]1CC=C[C@@H]2CCN(Cc3ccccc3)C(=O)[C@@H]21,.,7,.,.,.
CCN(CC(=O)Nc1ccc(S(=O)(=O)N2CCOCC2)cc1)Cc1ccccc1,?,-14,?,.,.
COc1ccc(CNc2ccc(N3CCOCC3)cc2)cc1,-10%,22,57%,73,22*
Cc1nccc(-c2ccc(-n3cnc4ccccc43)cc2)n1,-5%,?,.,3,22
CCOC(=O)c1c(C)c(C(=O)NCCc2ccc(OC)cc2)c(C)n1C,.,-3,.,.,.
COc1ccc(NC(=O)c2ccc3nccnc3c2)cc1,408%,10,-3%,88*,37*
O=C(C1CCCCN1S(=O)(=O)c1ccccc1[N+](=O)[O-])N1CCCC1 (centres undefined),-17%,-12,-10%,13,1
COc1ccc2c(c1)CCc1sc(NC(=O)c3ccc(C)cc3)nc1-2,?,0,6.6µM*,80,19
COc1cc(C)c(NC(=O)C2CCN(S(=O)(=O)c3cccs3)CC2)cc1OC,-10%,-32,7%,.,.
O=C(Nc1nc(-c2ccccc2)cs1)c1cccc([N+](=O)[O-])c1C(=O)O,-1%,8,24%,-4,1
Cc1nc2ccccc2c(=O)n1/N=C/c1ccc([N+](=O)[O-])o1,13µM*,.,5.9µM*,56*,34*
COc1ccccc1NC(=O)/C=C/c1ccc2c(c1)OCO2,284%,-3,-5%,85*,31*
CSc1ccccc1C(=O)Nc1ccc(C)c(C)c1,88%,-25,.,91*,42*
COC(=O)[C@@]12C[C@@H](CC(=O)NCc3ccc(C)o3)C(=O)N(Cc3ccco3)C1=CCC(C)(C)C2,.,-14,.,.,.
COC(=O)C1C(=O)C2=C(CC1C)NC(C)=C(C(=O)OC(C)C)C2c1ccc(C)o1 (centres undefined),?,32,.,-7,11
COc1ccc(/C=C/C2=NN(Cc3ccccc3)C(=O)CC2)cc1,2%,-31,-19%,21,-4
CN1Cc2c(N3CCOCC3)nc3sc(C(=O)c4ccccc4)c(N)c3c2CC1(C)C,?,-19,?,71,-2
Cc1cc(=O)nc2c3ccccc3n(C(C)C(=O)Nc3c(F)c(F)c(F)c(F)c3F)n12 (centres undefined),3.3µM*,25,0%,-3,1
CC(C)c1ccc(NC(=O)CN2C(=O)NC3(CCCC3)C2=O)cc1,17%,6,33%,12,0
SMILES,Pf growth 48h,HCMV inh,Pf growth 96h,Shiga toxin inh,CHX counter
O=C(O)CCc1ccc(-c2ccccc2)n1-c1cccc(C(=O)O)c1,0%,44,7%,174*,131*
COCC1CCN(Cc2nc(-c3ccc4c(c3)OCO4)no2)C1 (centres undefined),71%,4,-14%,67*,39*
CCCCCSc1cc(O)c(C(CNC)C(C)C)cc1OC (centres undefined),0.41µM*,-4,0.47µM*,-2,-5
CC(=O)N(C(C)=O)c1ncc2c([nH]c3ccccc32)c1C#N,1%,-77*,?,-12,8
COC(=O)C1=C(CSc2nc3c(cc2C#N)CN(C)CC3)OC(N)=C(C#N)C1c1ccc(F)cc1 (centres undefined),9.3µM*,16,?,14,1
COc1ccc(N2CCN(C(=O)CNC(=O)c3ccccc3Cl)CC2)cc1,-3%,6,7%,-5,5
Cc1c(NS(=O)(=O)c2cc(C(=O)NCCN(C)C)ccc2Cl)c(=O)n(-c2ccccc2)n1C,.,-23,1%,1,-6
COc1ccc(Cl)cc1NC(=O)c1c(NCc2cccnc2)sc2c1CCC(C)C2 (centres undefined),.,-29,.,.,.

# Source: PubChem
